Consider twelve compounds from PubChem BioAssay (EPA / NIEHS).

For test [1], the target named is Transcription factor E2F1 (Homo sapiens) (UniProt Q01094). The test is described as follows: ATG_E2F_CIS: Attagene CIS-FACTORIAL HepG2 Assay for human E2F Transcription Factor 1 (AID 2282935). Conditions: HepG2 Attagene cis-reporter, E2F reporter RNA transcripts; actives raise or lower the signal. An outline of the steps: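 HepG2 cells transiently transfected with multiplexed cis-element reporter units, dosed for 24 h. Reporter mRNA measured by RT-PCR, 6-FAM primer-extension labeling, HpaI digestion and capillary electrophoresis; bidirectional fit versus DMSO baseline.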
Chain of Transcription factor E2F1 (Homo sapiens) (Q01094 whole entry, looked up): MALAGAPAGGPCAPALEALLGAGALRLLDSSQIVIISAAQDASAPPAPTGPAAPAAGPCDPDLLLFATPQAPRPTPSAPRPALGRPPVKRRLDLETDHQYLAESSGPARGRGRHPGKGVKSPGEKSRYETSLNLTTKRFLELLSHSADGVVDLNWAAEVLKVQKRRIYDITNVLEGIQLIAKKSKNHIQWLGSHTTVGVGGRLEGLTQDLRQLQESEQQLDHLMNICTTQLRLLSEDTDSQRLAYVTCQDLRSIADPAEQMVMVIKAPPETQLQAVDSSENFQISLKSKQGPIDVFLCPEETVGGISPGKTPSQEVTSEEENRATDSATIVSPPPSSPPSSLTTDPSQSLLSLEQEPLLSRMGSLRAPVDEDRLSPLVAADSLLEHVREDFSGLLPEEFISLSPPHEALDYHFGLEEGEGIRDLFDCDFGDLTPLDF

A short description of test [2]: ATG_E_Box_CIS: Attagene CIS-FACTORIAL HepG2 Assay for human Enhancer Box (E-box) (AID 2282936). To be noted: HepG2 E-box cis-reporter transcription, actives raise or lower the signal. A digest of the protocol:
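HepG2 cells transiently transfected with multiplexed cis-element reporter units sensing endogenous transcription factor activity; 24 h compound exposure. Reporter mRNA measured by RT-PCR, 6-FAM primer extension, HpaI digestion and capillary electrophoresis; bidirectional fit versus DMSO.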

Test [3] is described as follows: ATG_M_61_CIS: Attagene CIS-FACTORIAL HepG2 Assay for M61 Transcription Factor (Internal Marker) (AID 2282937). To be noted: HepG2 Attagene CIS-FACTORIAL M61 internal marker reporter; actives raise or lower the signal. A digest of the protocol: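 Cells were transfected with reporter units under cis-regulatory promoters, treated with chemicals for 24 h, then lysed for RNA. Reporter transcripts were quantified by RT-PCR and capillary electrophoresis, and activity was fitted bidirectionally against DMSO.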

Test [4] can be described thus: ATG_EGR_CIS: Attagene CIS-FACTORIAL HepG2 Assay for human Early Growth Response 1 (EGR1) (AID 2282938). Conditions: HepG2 Attagene CIS-FACTORIAL EGR reporter mRNA; actives raise or lower the signal. A digest of the protocol: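 Endogenous TF activity in HepG2 liver cells was gauged through cis-promoter reporter constructs transiently transfected. After 24 h dosing, reporter mRNA was quantified by RT-PCR and capillary electrophoresis, and curves fitted in both directions versus DMSO.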

Test [5] in a line: ATG_ERE_CIS: Attagene CIS-FACTORIAL HepG2 Assay for Estrogen Response Element (ERE) (AID 2282940). Conditions: HepG2 ERE cis-reporter, Attagene RNA transcript; actives raise or lower the signal. A digest of the protocol:
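Transient MRTU transfection of human HepG2; cis-element promoters; 24 h dosing; total RNA → RT (oligo dT) → PCR → 6-FAM primer extension → HpaI digest → CE fluorescence. Bidirectional fit, DMSO baseline.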

A short description of test [6]: ATG_Ets_CIS: Attagene CIS-FACTORIAL HepG2 Assay for human Erythroblast Transformation Specific (ETS) (AID 2282941). To be noted: HepG2 ETS cis-reporter transcription, actives raise or lower the signal. An outline of the steps: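 Steps: transfect HepG2 with multiple reporter units; treat compound 24 h; isolate RNA, DNase-treat, reverse-transcribe; PCR-amplify, label with 6-FAM, digest with HpaI; separate by capillary electrophoresis. Activity fitted both directions versus DMSO.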

Test [7] has as its target Hepatocyte nuclear factor 3-beta (Homo sapiens) (UniProt Q9Y261). The test is described as follows: ATG_FoxA2_CIS: Attagene CIS-FACTORIAL HepG2 Assay for human Forkhead box A2 (FOXA2) (AID 2282942). To be noted: HepG2 cis-reporter transcription factor activity, 24 h; actives raise or lower the signal. An outline of the steps: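 Endogenous transcription factor activity was read in HepG2 cells carrying transiently transfected cis-promoter reporter units. After 24 h dosing, reporter mRNA was quantified by RT-PCR and capillary electrophoresis, and values fitted bidirectionally versus DMSO.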

A short description of test [8]: ATG_FoxO_CIS: Attagene CIS-FACTORIAL HepG2 Assay for human Forkhead box O (FoxO) (AID 2282943). To be noted: HepG2 Attagene cis-reporter, FoxO element, mRNA; actives raise or lower the signal. A digest of the protocol: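 24 h chemical exposure, HepG2 with transient cis-MRTU transfection. RNA extraction, oligo(dT) RT, reporter-specific PCR, primer-extension labelling, HpaI digestion, CE fragment analysis; bidirectional fit, DMSO baseline.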

Test [9] in a line: ATG_GATA_CIS: Attagene CIS-FACTORIAL HepG2 Assay for human GATA Binding Protein (AID 2282944). To be noted: HepG2 GATA cis-element reporter, Attagene multiplex mRNA; actives raise or lower the signal. An outline of the steps: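 Transient MRTU transfection, HepG2, 24 h compound exposure. Total RNA → oligo(dT) RT → PCR → 6-FAM primer extension → HpaI cut → CE. Bidirectional fit vs DMSO.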

The nature of test [10]: ATG_M_19_CIS: Attagene CIS-FACTORIAL HepG2 Assay for M19 Transcription Factor (Internal Marker) (AID 2282939). To be noted: HepG2 Attagene CIS-FACTORIAL M19 internal marker reporter; actives raise or lower the signal. An outline of the steps: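 Transfect HepG2 with MRTU reporter library → dose chemical, 24 h → isolate total RNA, reverse-transcribe with oligo(dT) → PCR, 6-FAM label, HpaI cut (2 h, 37 C) → capillary electrophoresis. Bidirectional fit vs DMSO.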

“And” between values parts separate entries of the source, which are not always exact repeats. Equal entries are not always repeated. Where a structure was tested more than once in an assay, its records may differ in their call. The source made the active and inactive calls. How the source made its calls: active means hit-call score of the fitted dose curve at least 0.9, where 1 is the maximum; inactive means score below 0.9.

Chain of Hepatocyte nuclear factor 3-beta (Homo sapiens) (Q9Y261 whole entry, looked up): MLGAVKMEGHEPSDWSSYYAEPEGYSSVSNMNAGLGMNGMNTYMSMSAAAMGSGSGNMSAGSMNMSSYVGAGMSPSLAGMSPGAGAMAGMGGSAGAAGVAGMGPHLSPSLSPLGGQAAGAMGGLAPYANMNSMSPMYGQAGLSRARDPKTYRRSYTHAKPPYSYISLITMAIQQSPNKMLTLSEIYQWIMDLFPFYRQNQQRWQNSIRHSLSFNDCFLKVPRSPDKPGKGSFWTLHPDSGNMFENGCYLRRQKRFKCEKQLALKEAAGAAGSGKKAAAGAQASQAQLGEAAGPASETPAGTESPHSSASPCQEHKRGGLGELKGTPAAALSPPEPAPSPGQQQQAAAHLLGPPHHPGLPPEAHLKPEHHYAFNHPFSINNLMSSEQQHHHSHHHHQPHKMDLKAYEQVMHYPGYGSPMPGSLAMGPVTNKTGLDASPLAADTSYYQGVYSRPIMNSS

In the case of `C#CCN1C(=O)COc2cc(F)c(N3C(=O)C4=C(CCCC4)C3=O)cc21`, the compound was classed as inactive in [1], in test [2], in [3], in test [4], in test [5] and in [6]. Further, the compound was classed as inactive in test [7], in test [8] and in [9].
On to `CCCN(CCC)c1c([N+](=O)[O-])cc(C(F)(F)F)cc1[N+](=O)[O-]`, for which the compound was called inactive in [1], in [2], in [3], in test [4], in [10] and in [5]. Further, the outcome in test [6], in test [7], in test [8] and in test [9] was inactive.
For the compound `O=S(=O)(O)C(F)(F)C(F)(F)C(F)(F)C(F)(F)C(F)(F)C(F)(F)C(F)(F)C(F)(F)F`, the AC50 was 128 µM (active) and 48.9 µM (active) in test [1]; 134 µM (active) in [2]; 102 µM (active) in [4]; 56.1 µM (active) and 233 µM (active) in test [6]; 143 µM (active) and 58.9 µM (active) and 223 µM (active) in test [8]; 44.4 µM (active) in [9]. Besides, the compound was classed as inactive in [1], in test [2], in test [3], in [4], in test [6] and in test [7]. Besides, the result in test [8] and in test [9] was inactive.
Turning to `O=[N+]([O-])c1c(Cl)c(Cl)c(Cl)c(Cl)c1Cl`, the outcome in test [1], in test [2], in test [3], in [10], in [6] and in [7] was inactive. Moreover, the outcome in test [8] and in test [9] was inactive. Further, the figures for the AC50 in [4] and in test [5] were 90.8 µM (active) and 12.9 µM (active), respectively.
In the case of `CC1(c2ccc(Oc3ccccc3)cc2)OC(=O)N(Nc2ccccc2)C1=O` (stereo not drawn), the call in test [1], in test [2], in test [3], in test [4], in [10] and in test [5] was inactive. Moreover, the compound was called inactive in test [6], in test [7], in test [8] and in test [9].
Consider `COC(=O)c1ccccc1CS(=O)(=O)NC(=O)Nc1nc(OC)cc(OC)n1`, for which the compound was called inactive in [1], in [2], in test [3], in [4], in test [5] and in test [6]. Also, the call in [7], in test [8] and in test [9] was inactive. In addition, the half-maximal activity concentration (AC50) in test [2] is 125 µM (active).
`Cc1cc(C)nc(NC(=O)NS(=O)(=O)c2ccccc2C(=O)OC2COC2)n1`: the call in [1], in [2], in [3], in test [6], in test [7] and in test [8] was inactive. Moreover, in test [9], the call was inactive. Further, the AC50 in test [4] is 79 µM (active); in test [5], 71 µM (active).
On to `Oc1ccc(Cl)cc1Cc1ccccc1`, for which the compound was called inactive in test [1], in test [2], in [3], in test [4], in test [10] and in test [6]. Also, the call in test [7], in [8] and in test [9] was inactive. In addition, the AC50 is 11.1 µM (active) in test [2]; 14.9 µM (active) in [4]; 16.3 µM (active) in test [6]; 20.4 µM (active) in [8]; 20.2 µM (active) in test [9].
In the case of `CCC(C)(NC(=O)c1cc(Cl)c(C)c(Cl)c1)C(=O)CCl` (stereo not drawn), the compound was called inactive in [1], in [2], in [3], in [4], in test [10] and in test [5]. The result in [6], in test [7], in [8] and in test [9] was inactive.
On to `ClC1C(Cl)C(Cl)C(Cl)C(Cl)C1Cl` (stereo not drawn), for which the outcome in [1], in test [2], in test [3], in test [4], in test [6] and in test [7] was inactive. Besides, the result in test [8] and in test [9] was inactive. In addition, the concentration at half-maximal activity (AC50) in test [2] was 100 µM (active) and 69.6 µM (active); in test [6], 8.89 µM (active).
In the case of `CNC(=O)Oc1cccc(N=CN(C)C)c1`, the result in [1], in [2], in [3], in test [4], in test [6] and in [7] was inactive. The values for the concentration at half-maximal activity (AC50) in test [5], in test [8] and in test [9] were 91.4 µM (active), 70.8 µM (active) and 33.6 µM (active), respectively.
In the case of `Oc1cc(Cl)ccc1Oc1ccc(Cl)cc1Cl`, the compound was called inactive in test [1], in [2], in test [3], in test [4], in [10] and in [6]. Also, the compound was called inactive in [7], in test [8] and in [9]. Further, the AC50 in [2] is 13.4 µM (active); in test [4] it was 11.3 µM (active) [middle of 4 runs]; in test [6], 7.09 µM (active) and 17.9 µM (active) and 5.97 µM (active); in [9], 5.97 µM (active).

One may read the AC50 as the concentration at which the activity in the assay is half-maximal.
